# Experimental data from paper PMC4336329 (PLoS ONE, 2015).
# Out of some 310,000 compounds screened, about 14,000 (4.5%) showed an effect of 50% or more. Effects have a minus sign here. Only a selection was taken, and strong results are over-represented in it overall.
# Biological target: human ether-à-go-go-related gene (hERG) potassium channel (human, UniProt Q12809)
# Experiment: primary screen, population patch clamp on CHO cells stably expressing hERG; higher = less effect of the substance
# 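Further: peak tail current of the secondary pulse compared with the same well before compound.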
# Chain of human ether-à-go-go-related gene (hERG) potassium channel (Q12809 whole entry, looked up): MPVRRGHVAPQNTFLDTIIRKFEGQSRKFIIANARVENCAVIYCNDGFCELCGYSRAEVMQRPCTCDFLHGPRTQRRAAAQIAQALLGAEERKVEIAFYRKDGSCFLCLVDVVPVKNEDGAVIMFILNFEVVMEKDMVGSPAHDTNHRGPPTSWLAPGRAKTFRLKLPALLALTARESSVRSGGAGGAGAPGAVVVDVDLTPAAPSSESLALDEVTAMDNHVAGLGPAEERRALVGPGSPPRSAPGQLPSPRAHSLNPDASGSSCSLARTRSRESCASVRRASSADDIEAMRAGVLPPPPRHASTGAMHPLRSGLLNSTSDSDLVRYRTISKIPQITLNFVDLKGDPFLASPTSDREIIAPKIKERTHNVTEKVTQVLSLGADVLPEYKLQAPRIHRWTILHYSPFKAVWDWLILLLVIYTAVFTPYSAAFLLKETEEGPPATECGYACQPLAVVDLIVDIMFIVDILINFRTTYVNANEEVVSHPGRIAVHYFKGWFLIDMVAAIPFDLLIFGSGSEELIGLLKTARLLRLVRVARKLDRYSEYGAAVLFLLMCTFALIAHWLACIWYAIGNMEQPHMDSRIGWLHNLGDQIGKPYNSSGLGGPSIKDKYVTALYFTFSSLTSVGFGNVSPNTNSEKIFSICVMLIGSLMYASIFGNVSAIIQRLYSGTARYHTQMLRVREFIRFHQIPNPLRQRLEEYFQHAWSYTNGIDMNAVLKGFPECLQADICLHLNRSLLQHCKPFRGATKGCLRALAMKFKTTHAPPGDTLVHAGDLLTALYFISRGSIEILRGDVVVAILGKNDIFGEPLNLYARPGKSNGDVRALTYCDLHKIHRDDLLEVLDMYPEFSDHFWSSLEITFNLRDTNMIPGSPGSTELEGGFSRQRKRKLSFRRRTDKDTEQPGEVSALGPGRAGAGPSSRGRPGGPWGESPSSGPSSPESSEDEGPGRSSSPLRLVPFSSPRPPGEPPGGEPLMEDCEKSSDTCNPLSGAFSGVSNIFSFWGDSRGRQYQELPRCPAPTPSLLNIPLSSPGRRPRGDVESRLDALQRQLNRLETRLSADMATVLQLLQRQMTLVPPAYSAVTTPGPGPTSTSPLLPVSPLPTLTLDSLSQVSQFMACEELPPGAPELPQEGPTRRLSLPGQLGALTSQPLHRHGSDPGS
row,SMILES,"hERG current change (%, negative = inhibition) at 10uM [%]"
1,O=C(COC(=O)c1ccc(Br)o1)NCc1cccs1,-4.11
2,CCC(C)(C)NC(=O)C1c2ccccc2Oc2ccccc21,23
3,O=c1[nH]c(/C=C\c2ccc(O)c(O)c2)nc(O)c1[N+](=O)[O-],16.2
4,O=C(CN1CCCCC1)Nc1cccc(-n2cnnn2)c1,0.45
5,CN(C)CCCN1C(=O)c2cccc3c([N+](=O)[O-])ccc(c23)C1=O,-27.7
6,O=C(Nc1cccc(Cl)c1)c1cc(S(=O)(=O)N2CCCCC2)c[nH]1,-9.13
7,O=C(NCC1CCCN(Cc2cccc(OCCO)c2)C1)c1ccc(F)cc1 (centres unmarked),-16.3
8,C=CCn1c(Oc2ccc(C=O)cc2OCC)nc2c1c(=O)n(C)c(=O)n2C,24.4
9,O=C(c1cccc(-n2cnnn2)c1)N1CCOCC1,-8.49
10,Cl.Clc1ccc(OCCCCN2CCc3ccccc3C2)cc1,-68.1
11,O=C(CC1S/C(=N/N=C/c2cccs2)NC1=O)Nc1ccc(Cl)cc1 (centres unmarked),-3.86
12,CN(C(=O)CSc1nnc(-c2ccco2)o1)C1CCCCC1,-7.54
13,O=C(CCNC(=O)c1ccc(Cl)cc1)Nc1cccc(S(=O)(=O)N2CCCCC2)c1,-46
14,O=C(Nc1ccc2c(c1)OCO2)c1ccc(CO)cc1,4.24
15,Cc1ccc(OCCNC(=O)CNC(=O)c2ccccc2Cl)cc1,-3.58
16,Cc1ccc(CN2CCCC(C(=O)c3ccc4c(c3)OCO4)C2)cc1C (centres unmarked),-64.6
17,CCCCN(CC)C(=O)C1CCC(CNS(=O)(=O)c2cccc3nsnc23)CC1 (centres unmarked),-23.7
18,CCOc1ccccc1-c1nnc(SCC(=O)NC2(C#N)CCCC2)o1,-19.2
19,COCCn1c(SCC(=O)N2CCCCC2)nc2c(c1=O)SC(C)C2 (centres unmarked),9.29
20,c1csc(CNc2nc(-c3cccs3)nc3ccccc23)c1,-6.81
21,COCC(C)N=C1NN=C(c2cccs2)C(CC(=O)O)S1 (centres unmarked),20
22,Cc1cc(SCC(=O)NCCC2=CCCCC2)nc2ccccc12,-10.9

row,SMILES,"hERG current change (%, negative = inhibition) at 10uM [%]"
1,Cc1ccccc1N1CCN(C2CCCN(C(=O)c3cn4c(C)cccc4n3)C2)CC1 (centres unmarked),-58.1
2,CN(C)CC1CCCCC1OC(=O)/C=C/c1ccc(Cl)cc1Cl.Cl (centres unmarked),-32.4
3,O=C1O/C(=C\c2ccccc2)c2ccccc21,-57.8
4,Cc1ccc(-c2nc(CN(C)C)cc(CN(C)C)c2O)cc1.Cl,-14.6
5,O=C(CCC(=O)N(CC(=O)NC1CCCC1)c1ccc(F)cc1)Nc1nccs1,4.37
6,OCCCc1nc2ccccc2n1Cc1ccccc1,7.46
7,COc1ccc(CC(=O)OC2CCCN(C)C2)cc1.Cl (centres unmarked),19.3
8,O=C(NCc1ccccc1)C12CN(Cc3ccccc3)CC1C(c1cccc([N+](=O)[O-])c1)=NO2 (centres unmarked),-14.6
9,Cc1nc([N+](=O)[O-])cn1CC(=O)c1ccc(F)cc1,10.5
10,CCOCc1cc(CN2CCCC(CNC(=O)c3ccco3)C2)ccc1OC (centres unmarked),-48.3
11,N/C(=N\OC(=O)COc1ccc2ccccc2c1Br)c1cccnc1,12.9
12,Cc1ccc2c(CC(=O)Nc3cccc(S(=O)(=O)N4CCOCC4)c3)coc2c1,-51.4
13,Cc1ccc(OCCN2CCNCC2)c([N+](=O)[O-])c1.O=C(O)C(=O)O,-5.84
14,Cc1occc1C(=O)Nc1ccc(Br)cc1F,2.03
15,N#CC(C(=O)OC1CCCCC1)c1nc2ccccc2nc1N1CCOCC1 (centres unmarked),-36.8
16,CCCC(=O)Nc1cc(-c2nnc(OC)c3ccccc23)ccc1N1CCCCC1,-36.3
17,CSc1cccc(CN2CCN(Cc3ccccc3)C(CCO)C2)c1 (centres unmarked),-57.7
18,Cn1c(-c2ccc3c(c2)OCO3)cnc1NCc1ccccc1.O=C(O)C(=O)O,-60
19,COc1ccc(-c2nc3ccccc3c(=O)n2CCOc2cccc(C)c2C)cc1,15
20,COc1ccc(/C(C)=N/Nc2nc3ccccc3n3cnnc23)cc1OC,-19.4
21,O=C(Nc1ccc2c(c1)OCO2)c1ccc(CN2CCOCC2)cc1,10.1
22,Cc1cc2cc3c(C)cc(=O)oc3c(C)c2o1,19.8
